The results in this text go back to PubChem BioAssay AID651815 (National Center for Advancing Translational Sciences (NCATS), 2012).

Screen size: about 2,100 compounds; about 1,100 (52%) were called active. Inconclusive results (about 29%) are left out. The set was probably picked from earlier hits. Some of the results follow. Values without a mark were called inactive. The call rests on the fitted dose curve; in most records, active means well fitted inhibition curve with a large enough effect; inconclusive means small, poorly fitted or top-dose-only effect; inactive means no such curve, though single readings can be large or run the other way.
On the % scale 0 is the no-effect control and ±100 the full control effect; potency means the concentration at half of the fitted maximal effect.

For this test, the target named is DNA dC->dU-editing enzyme APOBEC-3F (Homo sapiens) (UniProt Q8IUX4). The test is described as follows: qHTS for inhibitors of Vif-A3F interactions: Cherry picks counterscreen. Further: nearly all actives have a fitted effect of over 65% in size. Particulars: HeLa A3F-eYFP/Vif cells, eYFP fluorescence, 24 h; series mostly up to 46.1 µM; activity, negative = inhibitor: at the top concentration. A digest of the protocol: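 Rescue of Vif-driven A3F-eYFP degradation read as cellular eYFP fluorescence after 24 h compound exposure (several concentrations) in stable HeLa cells; MG132 (2 mM stock) as positive control.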
Chain of DNA dC->dU-editing enzyme APOBEC-3F (Homo sapiens) (Q8IUX4 whole entry, looked up): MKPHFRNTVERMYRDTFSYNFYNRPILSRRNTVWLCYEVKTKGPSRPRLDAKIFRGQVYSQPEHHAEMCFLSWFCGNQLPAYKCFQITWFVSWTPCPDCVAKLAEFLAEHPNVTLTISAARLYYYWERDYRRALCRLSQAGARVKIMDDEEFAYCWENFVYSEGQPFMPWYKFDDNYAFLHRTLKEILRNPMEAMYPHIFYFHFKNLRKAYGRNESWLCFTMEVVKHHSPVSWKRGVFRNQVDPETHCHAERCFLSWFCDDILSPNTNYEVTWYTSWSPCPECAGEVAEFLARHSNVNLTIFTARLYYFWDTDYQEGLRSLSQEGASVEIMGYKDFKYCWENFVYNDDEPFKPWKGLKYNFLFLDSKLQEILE
(In qHTS, concentration-response curves come from the screen itself.)
In the case of `COc1ccc(/C=c2\s/c(=C/C(=O)c3ccc(C)cc3)[nH]c2=O)c(OC)c1`, the Potency was 18.4 µM (active).

As to `S=c1[nH]cnc2sc(-c3ccccc3)cc12`, the “activity, negative = inhibitor” value was 8.41%.

Turning to `Cc1sc2nc(CSc3nnnn3-c3ccc(Cl)cc3)[nH]c(=O)c2c1C`, the “activity, negative = inhibitor” value is -21.8%.

On to `COc1ccc(C(=O)C[n+]2cccc3cc(Cl)ccc32)cc1`, for which the Potency was 20.6 µM (active).

Turning to `COc1ccc(/C=N/NC(=O)c2cc3c(OC)ccc(OC)c3[nH]2)cc1O`, the Potency is 4.44 µM (active).

Regarding `CCCOc1ccccc1C1CC(=O)NC2=C1C(=O)CCC2` (configuration not stated), the Potency was 7.04 µM (active).

Turning to `O=[N+]([O-])c1ccc(N/N=C/c2c[nH]c3ccccc23)cc1`, the Potency is 16.4 µM (active).

Turning to `CCOc1ccc(CN2C(=O)c3ccccc3Sc3ccc(C(=O)O)cc32)cc1`, the Potency was 7.31 µM (active).

In the case of `COc1cc(/C=C(\C#N)c2nc3ccccc3[nH]2)ccc1O`, the “activity, negative = inhibitor” value was 32.8%.

For the compound `Cc1ccc2nc(C)c(C(=O)NN=C3CCCCCC3)n2c1`, the “activity, negative = inhibitor” value was -27.5% [at 36.9 µM].

`CC[n+]1cc(C)ccc1/C=C/c1ccc(N(C)C)cc1`: the Potency was 17.7 µM (active).

In the case of `Nc1[nH]c2cc([N+](=O)[O-])ccc2c1-c1ccccn1`, the Potency is 20.6 µM (active).

For `Cc1cc2nc3c(=O)n(CCc4ccccc4)c(=O)[nH]c3nc2cc1N`, the Potency is 5.17 µM (active).

Regarding `COCCN(CCOC)Cc1c(O)ccc2c1O/C(=C\c1ccc(C)o1)C2=O`, the “activity, negative = inhibitor” value is -6.56%.

Consider `COc1cccc(C(=O)c2sc3nc(-c4ccccc4)cc(C(F)(F)F)c3c2N)c1`, for which the Potency is 2.06 µM (active).

On to `CCN(C)c1ccc(/C=C/c2ccnc3ccccc23)cc1`, for which the Potency was 23.1 µM (active).

Consider `CCOC(=O)c1ccc(Nc2nc3ccccc3nc2NS(=O)(=O)c2ccc(Cl)cc2)cc1`, for which the Potency is 14.6 µM (active).

As for `COC(=O)C1C2CC3c4[nH]c5cc(OC)ccc5c4CCN3CC2CC(OC2CCCCO2)C1OC` (configuration not stated), the “activity, negative = inhibitor” value is -27.1%.

Take `CCC(C)Sc1cc(-c2nc3ccccn3c2NC2CCCCC2)ccc1OC` (configuration not stated): the “activity, negative = inhibitor” value was -26.4%.

Take `O=C(/C=C/c1ccco1)NC(=S)Nc1cccc(-c2nc3ccccc3o2)c1`: the Potency is 4.98 µM (active).

Regarding `CN1CCC(OC(=O)c2cc3cc(Cl)cc(Cl)c3oc2=O)CC1`, the “activity, negative = inhibitor” value is -1.35% [at 36.9 µM].

Consider `CCN(CC)c1ccc2cc(-c3nc4ccccc4n3C)c(=O)oc2c1`, for which the Potency is 7.31 µM (active).

With `Cc1ccc(Cn2nnc3c(=O)n(CC(=O)NCc4ccccc4)cnc32)cc1`, the Potency is 14 µM (active).

Take `CCCN1CCc2c(sc(NC(=S)NC(=O)c3ccccc3)c2C#N)C1`: the Potency is 16.4 µM (active).

As to `Cc1ccc(Cc2c(C3CCCCC3)nc3ccc(C)cn23)cc1`, the “activity, negative = inhibitor” value is -21.2% [at 36.9 µM].

On to `CCOC(=O)CSc1nc2c(c(=O)[nH]1)C(C)(CC)Cc1ccccc1-2` (configuration not stated), for which the Potency was 5.8 µM (active).

Turning to `O=c1cc(-c2ccccc2)[nH]c2ccccc12`, the Potency was 2.23 µM (active).

As to `COc1cc(NC(=O)c2ccco2)c(C(=O)OCC(=O)c2c[nH]c3ccccc23)cc1OC`, the “activity, negative = inhibitor” value is -10.7% [at 36.9 µM].

With `N#C/C(=C\c1ccc(C(=O)O)cc1)c1nc2sc3c(c2c(=O)[nH]1)CCCC3`, the “activity, negative = inhibitor” value is -7.1%.

As for `Cc1cccc2c(=O)n3c(cc12)-c1[nH]c2ccccc2c1CC3`, the Potency was 16.4 µM (active).

Take `Cc1cccc(-n2c(N)c(-c3nc4ccccc4n3C)c3nc4ccccc4nc32)c1`: the “activity, negative = inhibitor” value is -9.95%.

Regarding `CCCCCCCNc1ccc(/C=C/c2ccnc3ccccc23)cc1`, the Potency is 23.1 µM (active).

With `COc1ccccc1OCC(=O)NNC(=O)Nc1ccc(Cl)cc1`, the Potency was 15.8 µM (active).

As to `O=C(Cn1c(=O)n(Cc2ccco2)c(=O)c2sc3ccccc3c21)Nc1ccccc1C(F)(F)F`, the Potency was 23.1 µM (active).

On to `CCCC1=[N+](CC(=O)c2ccc(Br)cc2)CCn2cccc21`, for which the “activity, negative = inhibitor” value was -9.63%.

Regarding `CCCC(=O)NC1=C(Cl)C(=O)c2ccccc2C1=O`, the “activity, negative = inhibitor” value was 33.8%.

Regarding `CCOc1cc(/C=C(/C#N)C(=O)Nc2ccc(O)cc2)cc(Br)c1O`, the Potency is 15.8 µM (active).

On to `O=C1c2cccc3c([N+](=O)[O-])ccc(c23)C(=O)N1c1ccccn1`, for which the “activity, negative = inhibitor” value was 18.3%.

For `CN1CCc2c(sc(NC(=O)CSc3ccc(F)cc3)c2-c2nc3ccccc3s2)C1`, the Potency is 14.6 µM (active).

On to `O=C(c1[nH]c(C(F)(F)F)nc1-c1ccccc1)N1CCN(c2ccccc2)CC1`, for which the Potency is 2.23 µM (active).

As to `O=C(Cn1nc2c(cc1=O)CCCC2)NCc1ccc(Cl)cc1`, the Potency was 16.4 µM (active).

Take `CC(C)c1ccc(C(=O)NCCCNC(=O)c2cnccn2)cc1`: the “activity, negative = inhibitor” value was 1.23% [at 36.9 µM].

Turning to `COCCOC(=O)c1[nH]c2c(c1C)C(=O)CC(c1ccccc1)C2` (configuration not stated), the Potency is 1.77 µM (active).

As to `C/C(CC(=O)NCc1ccc(Cl)cc1)=N\NC(=O)COc1ccc(C)cc1Br`, the Potency was 15.8 µM (active).

Take `N#C/C(N=Nc1ccccc1O)=N\Nc1ccccc1O`: the Potency was 5.17 µM (active).

For `COc1ccc(-c2ccc3c(c2)S(=O)(=O)c2cccc(C(=O)NCc4cccc(OC(F)(F)F)c4)c2C3=O)cc1OC`, the Potency was 3.66 µM (active).

As to `CCCC(=O)Nc1nc2ccc(NC(=O)c3ccccc3F)cc2s1`, the Potency was 4.44 µM (active).

`CCN(CC)c1ccc2c(c1)OC(N)=C(C#N)C2c1cccnc1` (configuration not stated): the Potency is 14 µM (active).

For the compound `O=C(CCl)N1c2ccccc2Oc2ccc3ccccc3c21`, the Potency was 14 µM (active).

On to `COc1ccc(N2CC(C(=O)N/N=C/c3ccc(C)cc3)CC2=O)cc1` (configuration not stated), for which the Potency was 3.53 µM (active).

On to `Cc1ccc(N2C(=O)c3cccc4c(N5CCN(C)CC5)ccc(c34)C2=O)c2cccnc12`, for which the Potency is 14 µM (active).

For `COc1ccc(NC(=O)C2(C)Cc3c(-c4cccc(C(N)=O)c4)ccnc3O2)cn1` (configuration not stated), the Potency was 12.5 µM (active).

Regarding `CCCCOc1ccc2c(c1)/C(=C(\C(Cl)=C(Cl)Cl)[N+](=O)[O-])N2`, the “activity, negative = inhibitor” value was -6.09%.

In the case of `CO/N=C\CC(=O)Nc1ccc(Oc2ccccc2)cc1`, the Potency is 1.98 µM (active).

Turning to `COc1ccc(-n2nnnc2-c2ccccc2)cc1`, the Potency is 2.5 µM (active).

For `COc1ccccc1-c1cc(C(=O)NN)[nH]n1`, the “activity, negative = inhibitor” value is -2.26% [at 36.9 µM].

Turning to `Cc1nc2c3cc(F)ccc3n(Cc3ccccc3)c2s1`, the Potency is 6.27 µM (active).

Turning to `COc1ccc2[nH]cc(/C=C/c3cc[n+](C)cc3)c2c1`, the Potency is 16.4 µM (active).

On to `O=C(Oc1ccc(Cl)c2cccnc12)c1ccco1`, for which the “activity, negative = inhibitor” value is -0.697% [at 36.9 µM].

On to `CCC1CCCCN1CCCNC(=O)c1ccc2c(c1)N(Cc1ccccc1F)C(=O)c1ccccc1S2(=O)=O` (configuration not stated), for which the Potency was 4.11 µM (active).

Regarding `O=C1CC(c2ccccc2)Cc2[nH]c(=O)c(-c3nc(-c4cccc(Cl)c4)cs3)cc21` (configuration not stated), the Potency was 4.11 µM (active).

In the case of `O=[N+]([O-])c1cc(O)c2ncccc2c1`, the “activity, negative = inhibitor” value was -1.6% [at 36.9 µM].

`Cc1ccc(-c2cc(NC=O)c3ncc(-c4cnn(C)c4)n3c2)cc1`: the Potency was 5.59 µM (active).

Turning to `COc1cc(/C=C(/C#N)c2nc3ccccc3[nH]2)ccc1OCC(=O)Nc1ccccc1C(C)C`, the Potency was 13 µM (active).

In the case of `O=C(Nc1nc2ccc(F)cc2s1)c1ccc([N+](=O)[O-])o1`, the Potency is 15.8 µM (active).

Consider `O=C(NNC1=Nc2cccc3cccc1c23)c1ccc(Br)cc1`, for which the Potency is 23.1 µM (active).

`CCOc1ccccc1C(=O)Nc1c(C(=O)Nc2ccc(F)cc2)oc2ccccc12`: the Potency is 0.92 µM (active).
